Test results reported in PubChem BioAssay (NCI).
Compounds without any hit were thinned out: in the full panel of roughly 79,000, 15% have a hit. Values without a mark were called inactive. Activity calls are given as the source filed them. No stated cut-off is given here; in the data, active means growth inhibition above about 70%; inactive means the rest.

Legend:
[1] = NCI Yeast Anticancer Drug Screen. Data for the rad50 strain (AID 155);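 further: 0% = growth of vehicle-only cultures of the same strain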; conditions: S. cerevisiae rad50 strain growth inhibition; at 50.0 µM; stronger effect = higher value
Outline: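 Compounds were tested on a yeast strain with an engineered DNA damage repair alteration; the reported value is growth inhibition normalised to vehicle treatment.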

[2] = NCI Yeast Anticancer Drug Screen. Data for the mec2-1 strain (AID 157); conditions: S. cerevisiae mec2-1 strain, at 50.0 µM, stronger effect = higher value
Outline: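 Readout is yeast growth inhibition, normalised to vehicle-treated controls, in the mec2-1 strain exposed to compound.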

[3] = NCI Yeast Anticancer Drug Screen. Data for the sgs1 mgt1 strain (AID 161);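 further: 0% = growth of cultures given vehicle only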; conditions: S. cerevisiae sgs1 mgt1 strain, at 50.0 µM, stronger effect = higher value
Outline: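 This yeast growth screen uses a strain with defined DNA-repair lesions; compound-treated growth is compared with vehicle-treated growth.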

[4] = NCI Yeast Anticancer Drug Screen. Data for the cln2 rad14 strain (AID 165);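 further: 0% = growth equal to vehicle treated cultures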; conditions: S. cerevisiae cln2 rad14 strain, at 50.0 µM, stronger effect = higher value
Outline: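 Relative to vehicle controls, growth inhibition of compound-treated cln2 rad14 yeast was recorded.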

[5] = NCI Yeast Anticancer Drug Screen. Data for the bub3 strain (AID 167); conditions: S. cerevisiae bub3 mutant strain, at 50.0 µM, stronger effect = higher value
Outline: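 Growth of a checkpoint-deficient yeast mutant is measured after compound exposure. Values represent inhibition relative to vehicle.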

[6] = NCI Yeast Anticancer Drug Screen. Data for the mlh1 rad18 strain (AID 175); conditions: S. cerevisiae mlh1 rad18 strain growth inhibition; at 50.0 µM; stronger effect = higher value
Outline: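 Test agents were incubated with a yeast strain of defined genotype (DNA damage repair defect). Inhibition of growth was derived by comparison with vehicle-exposed cultures.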

Structure (SMILES)	growth inhibition [1]	growth inhibition [2]	growth inhibition [3]	growth inhibition [4]	growth inhibition [5]	growth inhibition [6]
Nc1ncnc2nc(N=Nc3ccc(S(=O)(=O)O)cc3)[nH]c12	4.25%	-21.1%	-1.2%	-23.4%	-6.35%	-6.75%
O=C(O)c1[nH]c(=O)[nH]c(=O)c1Br	-4.3%	-22.9%	-9.75%	-40.5%	-15.7%	-17.6%
CC(C)=C1CC(=O)NC1=O	-10.8%	17.1%	-3.2%	6.35%	-6.05%	0.55%
O=COCCOC=O	19.9%	5.55%	-23.6%	20.6%	10.2%	14.2%
CC(=O)N=Cc1c(O)[nH]c2ccccc12	36.9%	11.7%	0.5%	6.85%	8.3%	0.45%
CC1(C)N=C(C(N)=O)c2[nH]cnc2N1	-2.55%	4.35%	12.8%	13.3%	11.3%	-51.2%
Cc1cccc(C(=O)O)c1-c1c(C)cccc1C(=O)O	13.3%	-5.95%	-6.8%	3.05%	0.8%	12.9%
Fc1cc(F)c2c(c1)Nc1cc(F)cc(F)c1S2	27.5%	21.6%	4.75%	-13.6%	22.9%	12.7%
NC1CCC(P(=O)(O)O)CC1 (centres undefined)	-0.35%	3.45%	-4.75%	-9.65%	-6.2%	-5.1%
CSc1cc(/C=C/c2ccccc2)ccc1N	1%	1.5%	-9.45%	-33.5%	5.25%	2%
CN=CN(C)c1c2ccccc2nc2ccccc12	5.6%	-11.3%	-5.05%	10.7%	9.75%	-1.25%
CCOC(=O)C(c1ccsc1)C(C(=O)OCC)c1cccs1 (centres undefined)	3.3%	23.1%	-4.95%	-3.35%	25.6%	17%
CCOC(=O)c1cc(C)nc(Cl)c1C#N	6.3%	12.8%	7.9%	13.7%	21.1%	12.4%
CCCCCCCc1ccc(N=Cc2ccc(OCCC)cc2)cc1	98.8% (active)	99.3% (active)	98.9% (active)	99% (active)	97.7% (active)	99.2% (active)
CC(=O)SC1CC(=O)OC1=O (centres undefined)	-3.1%	-15.3%	7.1%	7.8%	0.2%	7.85%
CC(C)c1ccc(N=Nc2ccc(N(C)C)cc2)cc1	4.2%	1.85%	-4.55%	-17.9%	-4.7%	-5.65%
Cn1c(O)c2c(c1O)C(=Nc1ccccc1)c1ccccc1C2=O	89.2% (active)	98.5% (active)	93% (active)	94.2% (active)	98.6% (active)	97.9% (active)
CC(O)C(=O)OCCOCCOC(=O)C(C)O (centres undefined)	21.4%	4.1%	10.8%	-11.8%	11.8%	7.4%
NCC(=O)c1cc2ccccc2[n+]([O-])c1	1.6%	-4.45%	1.8%	-51.2%	-8.5%	-14.4%
O=NC1C(Cl)C2CC1C1COCC21 (centres undefined)	-16%	-9.55%	-9.05%	-30.1%	1%	-7.05%

Structure (SMILES)	growth inhibition [1]	growth inhibition [2]	growth inhibition [3]	growth inhibition [4]	growth inhibition [5]	growth inhibition [6]
NC(CCCCCCCCCCP(=O)(O)O)C(=O)O (centres undefined)	-39.6%	-41.5%	-76.4%	-12.1%	-19.6%	-18.6%
CC(=O)Oc1ccccc1C=C(C(=O)O)C(=O)O	-7.7%	-11.5%	-8.1%	-20.7%	-9.2%	-10.9%
CCC(=O)Nc1nc2c(ncn2C2OC(COC(=O)CC)C(OC(=O)CC)C2OC(=O)CC)c(=O)[nH]1 (centres undefined)	-11.6%	5.2%	18.5%	6.25%	6.8%	-7.3%
Brc1ccc(-c2[nH]c3ccccc3c2N=Nc2ccccc2)cc1	0.85%	-9.6%	6.45%	-7%	-11.1%	-56.7%
CCN(CC)C(=S)N/N=C/c1ccccn1	89.5% (active)	92% (active)	91% (active)	89.2% (active)	89.8% (active)	90.3% (active)
Nc1nc(-c2ccc(Cl)c(Cl)c2)cc(-c2cc(-c3ccc(Cl)c(Cl)c3)nc(N)n2)n1	24.9%	2.55%	7.55%	21.6%	4.2%	11%
c1ccc(C2N3CCCCC3[C@@H]3c4[nH]c5ccccc5c4CCN23)nc1 (some centres undefined)	-26.8%	-36.5%	-6.5%	13.3%	-25.9%	-4.1%
CNC(=O)Nc1cc2c3c(c1)CCCN3CCC2	-16.8%	-36.6%	-9.45%	-15.8%	-9.55%	-8.3%
O=S(=O)(O)CS(=O)(=O)O	-21.9%	-2.3%	8.3%	-26.4%	4.9%	-1.15%
CCC1(CC)C(=O)NN(C(=O)c2ccccc2)C1=O	19.3%	-20.1%	28.4%	13.6%	-4.45%	-43.4%
CC(=O)/C=C(\c1ccccc1)c1c(O)c2ccccc2oc1=O	-2%	9.15%	4.45%	7.2%	3.85%	6.15%
Cc1cccc2c1C1c3ccccc3C(=O)CC1CC2=O (centres undefined)	14.9%	30%	22.9%	25.7%	11%	35.2%
NC(=O)C1CCCN1C(=O)C(Cc1cnc[nH]1)NC(=O)C1CCCC1 (centres undefined)	-46.4%	-1.6%	-1.65%	8.1%	7.05%	-8.35%
CNC(=O)O[C@H]1C(=O)O[C@@H]2C[C@H]3C(C)=C(O)C(=O)C[C@]3(C)[C@H]3[C@@H](O)[C@H](O)[C@@]4(C(=O)OC)OC[C@]32[C@@H]14	24.9%	16.4%	1.95%	7.3%	14.9%	16.9%
O=S1(=O)CS/C(=N/C(=S)N(Cc2ccccc2)Cc2ccccc2)N1c1ccccc1	43%	14%	35.1%	24.8%	-3.85%	29.6%
CN(C(=O)CCC(=O)O)c1ccccc1C(=O)O	0.2%	-2.35%	11%	-5.75%	0.85%	-15.9%
O=C(Cn1c2c(c3ccccc31)CCCC2)N1CCOCC1	-19.3%	-29.4%	-14.1%	5.15%	-23.8%	-19.6%
O=C(CSC1=NCCN1)c1ccccc1	-17.9%	6.3%	-27.1%	-57.9%	8.55%	11.6%
COC(=O)C(NC(=O)c1ccccc1)C(C)=O (centres undefined)	9.5%	-0.7%	-3.4%	-35.4%	-16.9%	10%
